Measured values taken from PubChem BioAssay.
Calls of active or inactive are those of the source. Unless noted, the rule behind the calls is not given here.

Legend:
[1] = test system: Wnt5a (protein binding on small-molecule microarray); assay: small molecules binding Wnt5a protein – biophysical, small-molecule microarray, 635/667 nm fluorescence, primary screen (AID 1142); conditions: 635 nm fluorescence, higher = more signal;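 note: fluorescence read at 667 nm with signal to noise per printed feature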
[2] = ATP-based viability of Huh7 replicon cells – cell-based, CellTiter-Glo luminescence, basal, 48 h, cytotoxicity control for HCV replication inhibitor project, primary screen (AID 1143); conditions: higher = more signal, called active from +8 up or from −8 down;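 note: Huh7 hepatoma cells carrying a hepatitis C replication reporter with no stimulus; test concentration not given here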
[3] = Pseudomonas biofilm growth suppression – PAO1 strain, BacTiter-Glo luminescence, LB-PBS, primary screen (AID 1144); conditions: P. aeruginosa PAO1 biofilm, 12 h, higher = more signal
[4] = basal CRE-LacZ reporter activity in PC12 – cell-based, unstimulated, primary screen (AID 1145); conditions: no forskolin, luminescence, 4.5 h, higher = more signal, called active from +8 up or from −8 down
[5] = forskolin-driven CRE-LacZ activity in PC12 – cell-based, CRE-LacZ reporter, forskolin-stimulated, primary screen (AID 1146); conditions: luminescence, 4.5 h, higher = more signal, called active from +8 up or from −8 down;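 note: PC12 cells with 6xCRE LacZ reporter stimulated by forskolin 10 µM; beta-galactosidase reporter signal reflecting CREB driven transcription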
[6] = target: Streptavidin (Streptomyces avidinii) (UniProt P22629); assay: compounds binding control protein streptavidin – biophysical, small-molecule microarray, 635/667 nm fluorescence, artefact control for SMM compound annotation, primary screen (AID 1147); conditions: higher = more signal;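 note: signal reflects streptavidin binding to arrayed compounds as a control protein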
[7] = probe aInhba binding on compound microarray – biochemical, small-molecule microarray, 635/667 nm fluorescence, primary screen (AID 1148); conditions: higher = more signal;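 note: score merges 667nm spot fluorescence with signal-to-noise for antibody binding to printed compounds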
[8] = target: Torsin-1A (Homo sapiens) (UniProt O14656); assay: TOR1A wild-type binding on microarray – cell lysate, small-molecule microarray, lysate, 635/667 nm, primary screen (AID 1149); conditions: COS7 hTOR1A-WT lysate, 635 nm fluorescence, higher = more signal
[9] = target: Torsin-1A (Homo sapiens) (UniProt O14656); assay: torsin A mutant lysate binding on microarrays – cell lysate, small-molecule microarray, COS7 lysate, 635/667 nm fluorescence, primary screen (AID 1150); conditions: COS7 hTOR1A mutant lysate, 635 nm fluorescence, higher = more signal;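 note: score pools 667 nm emission and signal to noise measuring lysate protein binding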
[10] = test system: Sonic hedgehog protein (Shh); assay: Sonic hedgehog microarray binding compounds – biochemical, small-molecule microarray, 635/667 nm fluorescence, primary screen (AID 1151); conditions: 635 nm fluorescence, higher = more signal;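 note: Shh protein binding to compounds spotted on small-molecule microarray slides; score combines spot fluorescence intensity with signal-to-noise across triplicate slides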
[11] = optical density shifts of acrAB sulA E. coli – strain DRC41, OD650, 48 h, E. coli filamentation inducer project, primary screen (AID 1152); conditions: higher = more signal, called active from +8 up or from −8 down;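 note: E. coli MC1000 strain DRC41 lacking acrAB efflux pump and sulA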
[12] = probe aLefty1 binding on compound microarray – biochemical, small-molecule microarray, 635/667 nm fluorescence, primary screen (AID 1153); conditions: higher = more signal;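 note: score merges spot fluorescence with signal-to-noise ratio from the scanned slide images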
[13] = plasmodial surface anion channel blockers, osmotic lysis – cell-based, P. falciparum Indochina, OD700, 1 h, primary screen (AID 1154); conditions: P. falciparum Indochina infected RBC osmotic lysis, higher = more signal, called active from +8 up or from −8 down
[14] = plasmodial surface anion channel blockers, osmotic lysis – cell-based, P. falciparum Indochina, OD700, 2 h, primary screen (AID 1155);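 note: lysis reports solute entry through the parasite surface anion channel PSAC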; conditions: P. falciparum Indochina infected erythrocytes, higher = more signal, called active from +8 up or from −8 down
[15] = changes in parasitized red cell lysis, either direction – P. falciparum Indochina, OD700, 3 h, PSAC antagonist project, primary screen (AID 1156); conditions: P. falciparum-infected erythrocytes, osmotic lysis, higher = more signal, called active from +8 up or from −8 down
[16] = plasmodial surface anion channel blockers, osmotic lysis – cell-based, P. falciparum Indochina, OD700, 18 h, primary screen (AID 1157); conditions: P. falciparum Indochina infected erythrocytes, osmotic lysis OD700, 18 h; higher = more signal, called active from +8 up or from −8 down
[17] = S6 kinase pathway phospho-S6 level changes – cell-based, A549, cytoblot, luminescence, serum-stimulated, primary screen (AID 1158); conditions: 5 h, higher = more signal;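 note: serum-stimulated A549 lung adenocarcinoma cells; signal is phosphorylated S6 detected by cytoblot immunostaining with HRP secondary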
[18] = target: NADPH oxidase 2 (Homo sapiens) (UniProt P04839); assay: compounds shifting NOX2 Amplex Red fluorescence – cell-based, HEK293-NOX2, PMA-stimulated, NOX inhibitor project, primary screen (AID 1159); conditions: 45 min, higher = more signal, called active from +8 up or from −8 down; note: test concentration not given here
[19] = target: NADPH oxidase 4 (Homo sapiens) (UniProt Q9NPH5); assay: compounds shifting NOX4 Amplex Red fluorescence – cell-based, HEK293-NOX4, tetracycline-induced, NOX inhibitor project, primary screen (AID 1160); conditions: HEK293-NOX4, Amplex Red H2O2 fluorescence, 45 min; higher = more signal, called active from +8 up or from −8 down
[20] = target: NADPH oxidase 5 (Homo sapiens) (UniProt Q96PH1); assay: compounds shifting NOX5 Amplex Red fluorescence – cell-based, HEK293-NOX5, NOX inhibitor project, primary screen (AID 1161); conditions: HEK293-NOX5, ionomycin, 45 min, higher = more signal
Sequence of NADPH oxidase 5 (Homo sapiens) (Q96PH1 whole entry, looked up): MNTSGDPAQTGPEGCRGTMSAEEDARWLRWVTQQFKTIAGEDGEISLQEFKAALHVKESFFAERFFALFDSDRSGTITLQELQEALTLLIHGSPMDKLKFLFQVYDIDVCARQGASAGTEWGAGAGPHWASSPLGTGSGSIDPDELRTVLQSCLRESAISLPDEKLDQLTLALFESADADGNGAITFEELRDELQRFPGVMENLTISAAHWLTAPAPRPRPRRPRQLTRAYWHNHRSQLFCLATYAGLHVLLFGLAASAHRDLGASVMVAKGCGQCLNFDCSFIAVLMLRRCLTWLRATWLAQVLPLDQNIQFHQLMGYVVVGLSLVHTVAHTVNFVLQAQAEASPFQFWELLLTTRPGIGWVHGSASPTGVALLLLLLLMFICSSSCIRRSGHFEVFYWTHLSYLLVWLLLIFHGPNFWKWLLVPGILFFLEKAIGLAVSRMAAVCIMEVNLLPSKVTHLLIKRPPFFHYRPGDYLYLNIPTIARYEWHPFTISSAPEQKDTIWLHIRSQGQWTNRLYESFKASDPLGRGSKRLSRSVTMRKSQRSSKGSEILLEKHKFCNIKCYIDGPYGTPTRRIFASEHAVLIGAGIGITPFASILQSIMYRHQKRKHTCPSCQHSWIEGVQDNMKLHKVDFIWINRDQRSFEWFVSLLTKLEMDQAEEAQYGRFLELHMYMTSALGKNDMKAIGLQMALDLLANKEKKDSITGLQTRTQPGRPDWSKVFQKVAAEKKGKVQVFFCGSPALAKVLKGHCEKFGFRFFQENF

Sequence of NADPH oxidase 4 (Homo sapiens) (Q9NPH5 whole entry, looked up): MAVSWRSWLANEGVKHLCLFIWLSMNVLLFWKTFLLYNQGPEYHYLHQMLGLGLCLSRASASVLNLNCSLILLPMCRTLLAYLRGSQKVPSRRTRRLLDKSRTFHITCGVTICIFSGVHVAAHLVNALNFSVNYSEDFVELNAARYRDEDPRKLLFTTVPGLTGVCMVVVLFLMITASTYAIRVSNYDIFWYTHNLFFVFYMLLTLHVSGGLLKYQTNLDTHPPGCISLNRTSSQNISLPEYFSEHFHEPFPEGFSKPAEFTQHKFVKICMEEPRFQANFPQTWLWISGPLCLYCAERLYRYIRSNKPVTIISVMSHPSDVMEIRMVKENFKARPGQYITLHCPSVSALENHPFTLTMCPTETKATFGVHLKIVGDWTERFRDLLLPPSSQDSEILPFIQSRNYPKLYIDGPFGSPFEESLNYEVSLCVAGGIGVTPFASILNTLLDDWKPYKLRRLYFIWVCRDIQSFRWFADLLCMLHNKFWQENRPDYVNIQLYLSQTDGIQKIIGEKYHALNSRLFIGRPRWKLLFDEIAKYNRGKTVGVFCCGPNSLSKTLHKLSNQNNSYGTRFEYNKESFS
Sequence of Streptavidin (Streptomyces avidinii) (P22629 whole entry, looked up): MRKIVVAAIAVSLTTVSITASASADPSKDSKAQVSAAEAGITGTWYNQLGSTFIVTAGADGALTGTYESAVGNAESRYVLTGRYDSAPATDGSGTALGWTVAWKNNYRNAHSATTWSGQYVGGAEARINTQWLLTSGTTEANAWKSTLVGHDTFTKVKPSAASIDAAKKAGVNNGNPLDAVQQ
Sequence of NADPH oxidase 2 (Homo sapiens) (P04839 whole entry, looked up): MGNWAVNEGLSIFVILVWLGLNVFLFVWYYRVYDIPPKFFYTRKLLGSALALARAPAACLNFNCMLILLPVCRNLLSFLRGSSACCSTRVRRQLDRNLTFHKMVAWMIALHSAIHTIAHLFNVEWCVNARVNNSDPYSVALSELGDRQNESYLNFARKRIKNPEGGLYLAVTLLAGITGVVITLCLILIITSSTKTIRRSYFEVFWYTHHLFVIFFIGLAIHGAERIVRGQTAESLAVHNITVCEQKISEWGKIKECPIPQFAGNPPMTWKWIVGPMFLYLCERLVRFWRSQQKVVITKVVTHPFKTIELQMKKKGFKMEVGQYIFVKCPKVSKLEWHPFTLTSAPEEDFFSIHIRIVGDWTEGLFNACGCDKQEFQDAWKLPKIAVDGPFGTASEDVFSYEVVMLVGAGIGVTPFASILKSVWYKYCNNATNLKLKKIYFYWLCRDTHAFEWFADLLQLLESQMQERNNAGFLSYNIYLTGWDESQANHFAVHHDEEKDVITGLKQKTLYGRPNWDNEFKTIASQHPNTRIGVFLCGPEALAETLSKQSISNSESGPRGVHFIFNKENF
Sequence of Torsin-1A (Homo sapiens) (O14656 whole entry, looked up): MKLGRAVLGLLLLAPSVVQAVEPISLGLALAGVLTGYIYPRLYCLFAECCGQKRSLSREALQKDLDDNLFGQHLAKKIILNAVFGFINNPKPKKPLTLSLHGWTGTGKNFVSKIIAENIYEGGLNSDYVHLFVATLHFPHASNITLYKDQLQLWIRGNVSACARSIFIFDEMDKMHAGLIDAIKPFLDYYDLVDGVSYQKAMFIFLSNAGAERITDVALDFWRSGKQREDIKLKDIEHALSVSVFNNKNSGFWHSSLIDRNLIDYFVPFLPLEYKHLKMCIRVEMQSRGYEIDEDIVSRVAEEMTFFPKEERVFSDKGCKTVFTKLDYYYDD

SMILES	composite z-score [1]	z-score [2]	z-score [3]	z-score [4]	z-score [5]	composite z-score [6]	composite z-score [7]	composite z-score [8]	composite z-score [9]	composite z-score [10]	z-score [11]	composite z-score [12]	z-score [13]	z-score [14]	z-score [15]	z-score [16]	z-score [17]	z-score [18]	z-score [19]	z-score [20]
CC(=O)OC[C@H]1O[C@@H](ON=C(C)CCN2CCCc3nc(C)c(C)cc32)[C@H](OC(C)=O)[C@@H](OC(C)=O)[C@@H]1OC(C)=O	0.237	-2.36 (inactive)	-0.731 (inactive)	1.89 (inactive)	-0.112 (inactive)	0.345	-0.0626	-0.164	0.604	1.06	-1.13 (inactive)	-0.115	-0.72 (inactive)	0.0956 (inactive)	1.01 (inactive)	-1.18 (inactive)	0.649	0.502 (inactive)	-1.36 (inactive)	-1.09
O=c1n(Cc2cc3c(cc2Cl)OCO3)c(=O)n2n1CC[C@@H]1C(=NOC[C@@H](O)COCc3ccco3)[C@H]3O[C@H]3[C@@H](O)[C@@H]12	0.127	0.376 (inactive)	-1.11 (inactive)	0.975 (inactive)	0.819 (inactive)	1.02	0.0084	0.365	0.156	0.344	-0.289 (inactive)	0.175	0.0384 (inactive)	0.012 (inactive)	-0.258 (inactive)	-0.138 (inactive)	0.393	0.0338 (inactive)	-1.95 (inactive)	-0.278
CON=C[C@@H](NS(=O)(=O)c1ccc(C)cc1)[C@H](C)C=CCC(=O)OC	0.0181	0.319 (inactive)	-0.357 (inactive)	0.173 (inactive)	-0.196 (inactive)	0.188	-0.128	0.379	-0.199	0.779	-1.47 (inactive)	-0.0984	0.553 (inactive)	0.849 (inactive)	-0.459 (inactive)	0.539 (inactive)	0.22	-0.153 (inactive)	-0.345 (inactive)	-0.415
COC(=O)[C@@H]1CC[C@H](C)[C@@H](c2ccc(C)cc2)N1C(=O)c1ccc(C=NO[C@H](C)c2cn([C@@H]3COC[C@H]3O)nn2)cc1	0.177	-0.228 (inactive)	0.068 (inactive)	2.34 (inactive)	-0.377 (inactive)	-0.243	0.0001	0.28	0.603	0.749	0.153 (inactive)	0.109	22.6 (active)	3.19 (inactive)	0.615 (inactive)	1.52 (inactive)	-0.477	-0.166 (inactive)	0.124 (inactive)	0.196
C#CCCCON=C1C[C@@H](O)[C@@H](O)[C@@H]2[C@@H]3C(=O)N(CC)C(=O)[C@@H]3CC[C@@H]12	-0.0855	0.0213 (inactive)	-0.327 (inactive)	-0.116 (inactive)	-0.14 (inactive)	-0.0757	-0.181	0.787	0.555	1.2	-0.229 (inactive)	-0.243	0.299 (inactive)	0.363 (inactive)	-0.26 (inactive)	-0.0637 (inactive)	-0.595	0.275 (inactive)	0.764 (inactive)	-0.64
CC(=O)O[C@H]1C2=CO[C@H](C)[C@H]3[C@H]4C5=C([C@H](O)[C@H]6O[C@H]6C5=O)[C@H](OC4C)[C@@]23C(=O)[C@@H]2O[C@@H]21 (stereo not given in full)	0.25	-6.34 (inactive)	0.298 (inactive)	0.831 (inactive)	16.6 (active)	-0.458	-0.292	-0.119	-0.279	0.604	-0.16 (inactive)	-0.0477	-0.312 (inactive)	-0.431 (inactive)	0.128 (inactive)	0.1 (inactive)	-1.05	-0.717 (inactive)	-0.891 (inactive)	-0.242
C=Cc1ccc([C@H]2N[C@H](C(=O)O)CC[C@@H]2C)cc1	-0.0905	0.369 (inactive)	0.53 (inactive)	-0.346 (inactive)	0.179 (inactive)	-0.536	-0.0714	-0.188	0.307	0.36	0.374 (inactive)	-0.338	-0.27 (inactive)	-0.344 (inactive)	-1.26 (inactive)	-0.267 (inactive)	-0.599	1.06 (inactive)	-0.0223 (inactive)	0.0584
CO[C@H]1COC(=O)[C@@H](C)COC(=O)[C@@H](OCc2ccccc2)C=C[C@@H]1C	0.007	-0.0174 (inactive)	0.304 (inactive)	-0.0293 (inactive)	-0.803 (inactive)	-0.136	-0.016	0.743	-0.253	0.214	-0.303 (inactive)	-0.235	-0.347 (inactive)	0.32 (inactive)	0.328 (inactive)	-0.0659 (inactive)	-0.286	0.237 (inactive)	0.566 (inactive)	-0.609
COC(=O)[C@H](C)NC(=O)CCC1CC(OC(=O)NCc2ccc3c(c2)OCO3)CC2(CCCC(COC(=O)NCCc3ccccc3OC)O2)O1 (stereo not given in full)	-0.0418	-0.643 (inactive)	0.301 (inactive)	0.0167 (inactive)	0.711 (inactive)	-0.0673	-0.154	0.465	0.182	-0.004	-0.0563 (inactive)	-0.162	20.9 (active)	5.56 (inactive)	-0.257 (inactive)	0.566 (inactive)	1.15	0.221 (inactive)	0.301 (inactive)	0.339
CO[C@@H]1COC(=O)CC=C[C@@H](C)[C@H](OC)COC(=O)[C@@H](C)COC(=O)CC=C[C@H]1C	-0.451	-0.128 (inactive)	0.416 (inactive)	0.518 (inactive)	-0.14 (inactive)	0.0524	-0.266	1.4	0.381	1.68	0.604 (inactive)	-0.145	-0.52 (inactive)	0.409 (inactive)	-0.28 (inactive)	0.377 (inactive)	-0.0303	-0.387 (inactive)	0.195 (inactive)	0.479
Cc1ccc(S(=O)(=O)n2c3ccccc3c3nnc(C(=O)c4ccccc4)nc32)cc1	0.19	-0.472 (inactive)	-0.673 (inactive)	1.38 (inactive)	-1.15 (inactive)	-0.237	0.0998	0.0855	-0.292	0.766	1.04 (inactive)	-0.179	4.4 (inactive)	0.266 (inactive)	-0.0784 (inactive)	0.421 (inactive)	0.479	-0.0413 (inactive)	0.179 (inactive)	-0.341
COC(=O)CC=C[C@H](C)[C@@H](OCc1cccc(Br)c1)[C@@H](C)[C@H](OC)C1CCCCC1	-0.375	0.137 (inactive)	0.781 (inactive)	-1.05 (inactive)	-1.25 (inactive)	-0.243	-0.128	0.312	-0.119	0.341	-0.533 (inactive)	-0.333	1.82 (inactive)	0.675 (inactive)	-0.0293 (inactive)	0.686 (inactive)	0.433	-0.453 (inactive)	0.286 (inactive)	0.664
CC(C)=NO[C@H](C)c1cn([C@H](CO)Cc2ccccc2)nn1	-0.179	-0.684 (inactive)	0.159 (inactive)	1.61 (inactive)	0.112 (inactive)	1.14	-0.0178	-0.232	0.015	-0.195	-2.06 (inactive)	-0.142	0.29 (inactive)	0.0191 (inactive)	-0.188 (inactive)	0.269 (inactive)	0.225	0.849 (inactive)	-0.311 (inactive)	-0.281
O=C1C=C[C@@H](O)[C@@H]2[C@@H]3C(=O)N(C[C@@H]4CCCO4)C(=O)[C@@H]3CC[C@@H]12	-0.142	-0.228 (inactive)	0.477 (inactive)	-0.295 (inactive)	-0.593 (inactive)	-0.029	-0.0424	0.294	0.462	0.159	0.0413 (inactive)	0.0313	1.08 (inactive)	0.979 (inactive)	-0.0029 (inactive)	0.281 (inactive)	-0.382	1.71 (inactive)	-0.0876 (inactive)	0.283
CO[C@@H]1C=CCC(=O)N[C@@H](C)C(=O)OC[C@@H](OC)[C@H](C)CCCC(=O)OC[C@H]1C	0.122	-0.468 (inactive)	-0.499 (inactive)	-0.808 (inactive)	0.0561 (inactive)	0.253	-0.101	3.16	2.84	1.71	0.0058 (inactive)	0.0816	-1.15 (inactive)	-1.22 (inactive)	-0.683 (inactive)	-2.43 (inactive)	-0.417	0.57 (inactive)	0.957 (inactive)	0.645
CCc1cc2c(nc1CC)CCN(CCC(C)=NO[C@H](C)c1cn([C@@H]3COC[C@H]3O)nn1)C2	-0.0763	0.401 (inactive)	1.7 (inactive)	0.238 (inactive)	-0.183 (inactive)	0.383	-0.0963	0.161	0.292	0.282	0.211 (inactive)	0.199	1.34 (inactive)	0.72 (inactive)	0.322 (inactive)	0.367 (inactive)	-0.656	-0.539 (inactive)	-0.138 (inactive)	0.779
C[C@H]1CC[C@H]2C(=O)O[C@H](COc3ccc(C(C)(C)C)cc3)CN2[C@@H]1c1ccc(Br)cc1	-0.185	-1.47 (inactive)	-0.239 (inactive)	1.72 (inactive)	-0.466 (inactive)	0.0762	-0.0021	0.188	0.3	0.48	-0.421 (inactive)	-0.412	0.683 (inactive)	0.237 (inactive)	-0.889 (inactive)	0.465 (inactive)	-0.338	0.215 (inactive)	0.644 (inactive)	0.974
